DT40 TDP1 no CPT: qHTS for Inhibitors of human tyrosyl-DNA phosphodiesterase 1 (TDP1): qHTS in cells in absence of CPT; DT40 Tdp1-/- hTDP1 cells, no CPT, ATP luminescence, 48 h; Potency, µM (titrated, usually from 46.2 µM), for inactives: top-dose activity change, negative = growth inhibition, most hits filed as inhibitors; 420,000 compounds, 15% hits; AID 686978, 2013; note: nearly all actives have a fitted effect of over 55% in size
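Cells were dispensed at 400 per well, compounds added by pin tool, plates incubated ≥48 hr at 37 °C, then CellTiter-Glo added for 30 min at room temperature before luminescence reading. Line: DT40 Tdp1-/- complemented with hTDP1; camptothecin omitted.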
Gal4-VP16 FLuc: Gal4-VP16 reporter inhibition counter-screen. Potency, µM (highest dose often 53.6 µM), without a hit: at the top dose activity, negative = inhibition, most hits filed as inhibitors. Drosophila S2 Gal4-VP16 UAS-luciferase, luminescence, 20 h. 310,000 compounds, 3.5% hits;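 note: Gal4-VP16 expression switched on by copper sulfate through the metallothionein promoter; nearly all actives have a fitted effect of over 50% in size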
TDP1 cell CPT: growth inhibition of DT40 Tdp1-/-;hTDP1 cells with camptothecin (screen for TDP1 inhibitors); chicken DT40 Tdp1-/-;hTDP1 cells + 20 nM CPT, ATP luminescence, 48 h; Potency, µM (top dose mostly 46.2 µM), for inactives: at the top dose activity change, negative = growth inhibition, usual class: inhibitors; 420,000 compounds, 12% hits; note: nearly all actives have a fitted effect of over 55% in size
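Chicken DT40 Tdp1-/- cells stably complemented with human TDP1 were seeded at 400 cells/well in medium containing 20 nM camptothecin, exposed to pin-transferred compounds, and grown at 37 °C for at least 48 hr. Viability was read as ATP luminescence.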
ALOX12 inh: ALOX12 (human) lipoxygenase inhibition. 580,000 compounds, 1.1% hits. Potency, µM (titrated, usually from 108 µM), for inactives: at the top dose activity change, negative = inhibition, most hits filed as inhibitors. AID 1671190. purified 12hLO, xylenol orange hydroperoxide absorbance. P18054
Target sequence (P18054 whole entry, looked up): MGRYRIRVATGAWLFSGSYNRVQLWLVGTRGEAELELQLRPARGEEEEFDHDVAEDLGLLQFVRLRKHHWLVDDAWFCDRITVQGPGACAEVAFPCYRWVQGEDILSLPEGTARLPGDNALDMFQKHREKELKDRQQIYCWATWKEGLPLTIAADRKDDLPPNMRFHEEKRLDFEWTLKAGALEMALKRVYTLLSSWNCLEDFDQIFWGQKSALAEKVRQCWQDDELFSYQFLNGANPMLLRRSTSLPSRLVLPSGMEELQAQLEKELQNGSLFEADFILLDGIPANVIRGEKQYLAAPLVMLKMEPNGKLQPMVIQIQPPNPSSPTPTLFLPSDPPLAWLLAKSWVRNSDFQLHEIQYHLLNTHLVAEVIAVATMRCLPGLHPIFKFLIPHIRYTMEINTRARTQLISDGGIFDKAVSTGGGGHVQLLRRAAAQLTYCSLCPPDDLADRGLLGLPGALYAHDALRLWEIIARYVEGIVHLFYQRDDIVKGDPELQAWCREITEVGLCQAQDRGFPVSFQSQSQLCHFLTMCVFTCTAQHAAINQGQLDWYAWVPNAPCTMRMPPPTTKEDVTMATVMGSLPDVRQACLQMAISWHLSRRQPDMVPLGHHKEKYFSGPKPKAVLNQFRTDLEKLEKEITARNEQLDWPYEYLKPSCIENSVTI
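Hydroperoxide product was detected by ferrous iron/xylenol orange as the 573 to 405 nm absorbance ratio. Arachidonic acid at 40 uM (final) was turned over for 30 min at room temperature by 150 nM human 12hLO, pH 7.0 Hepes buffer, after 15 min compound preincubation.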
ELG1 repair inh: ELG1-dependent DNA repair inhibition; HEK293T ELG1-luciferase reporter, luminescence, 16 h; DNA damage induced by 5-fluorouridine; 330,000 compounds, 2.3% hits; Potency, µM (highest dose often 46.1 µM), for inactives: at the highest dose activity change, negative = inhibition, usual class: inhibitors; note: nearly all actives have a fitted effect of over 55% in size
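Reporter activity after DNA damage by 5-fluorouridine is monitored. Compound-treated cells incubate 16 hr at 37 °C, then ONE-Glo is added for 30 min before luminescence reading.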
RORgamma inh: inhibitors of mouse ROR gamma transcriptional activity; Drosophila S2 Gal4-RORgamma UAS-luciferase reporter, 20 h; P51450; Potency, µM (series often up to 53.6 µM), without a hit: at the top dose activity change, negative = inhibition, most hits filed as inhibitors; AID 2551; 310,000 compounds, 5.4% hits; note: nearly all actives have a fitted effect of over 60% in size
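ROR gamma transcriptional activity was tracked as Gal4-UAS luciferase output in stably transfected Drosophila Schneider cells, with compound added 1 hr before 700 uM copper sulfate induction and a 20 hr ambient-temperature incubation.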
Active calls of the source: *; ? = inconclusive; · = not tested or not shown; ! = not active in a repeat; [ ] = dose if it differs, or a comment. Most compounds without a hit are left out; they make up all but 15% or so of the library. Calls come from the whole dose curve; as a rule, active = well fitted curve in the direction sought with a large enough effect; inconclusive = small, poorly fitted or top-dose-only effect, or another doubt; inactive = no such curve, though single readings can be large; an effect the other way counts as inactive or inconclusive. % is set by controls: 0 for no effect and ±100 for the full control effect; potency is the fitted concentration of half-maximal effect.

SMILES | DT40 TDP1 no CPT | Gal4-VP16 FLuc | TDP1 cell CPT | ALOX12 inh | ELG1 repair inh | RORgamma inh
CCn1c(=O)c2cc(C(=O)N3CCCC3)sc2c2ccccc21 | · | 16.4% | · | · | -12.1% | -10.2%
CCc1nc2ccc(C(=O)Nc3ccc(OC)c(OC)c3)cn2c1N(C)Cc1nccs1 | ? | · | 14.6µM* | -10.4% | · | ·
CCN(CC)C(=O)C1=C(C)N(Cc2ccc(OC)cc2)C(=O)C(CC(=O)NCc2cccs2)C1 (centres undefined) | ? | · | -17.6% | -52.8% | · | ·
COc1ccc(CCC(=O)NCC(c2ccco2)N2CCc3ccccc32)cc1 (centres undefined) | 23.1µM* | · | 18.4µM* | ? | ? | ·
N#CC1=C(N)Oc2c(oc(CO)cc2=O)C1c1ccccc1[N+](=O)[O-] (centres undefined) | -12.1% | -10.5% | 20.7% | 15.8µM* | -13.9% | -25.0%
CCCn1c(=N)n(CC(O)c2ccco2)c2ccccc21 (centres undefined) | ? | 5.1% | ? | 0.0% | -4.0% | -5.6%
CCCCC1(COC(=O)CCC(=O)O)C(=O)N(c2ccccc2)N(c2ccccc2)C1=O | ? | -8.5% | 0.0023µM*! | -11.5% | 3.8% | 14.2%
O=C(Nc1cccc(S(=O)(=O)N2CCOCC2)c1)c1nc(-c2ccccc2)n(-c2ccccc2)n1 | · | · | · | -5.1% | · | ·
Cc1c(C)n(Cc2cccnc2)c2ncnc(NCc3ccco3)c12 | · | · | · | -11.6% | · | ·
COc1cc(OC)c(NS(=O)(=O)c2cc(C(=O)N3CCCCCC3)ccc2C)cc1Cl | · | · | · | 1.4% | · | ·
COCCCn1c(C(=O)Nc2ccc3c(c2)OCO3)cc2c(=O)n3cccc(C)c3nc21 | 11.6µM* | · | ? | -28.1% | · | ·
O=C1CCN(S(=O)(=O)c2ccccc2)CCCC(C(=O)NCCN2CCCC2)CCN1 (centres undefined) | · | · | · | 101.8% | · | ·
COC(=O)c1ccc(Cn2nnc3ccccc32)cc1 | ? | 0.5% | -17.2% | 0.0% | -1.5% | ?
COc1cc2nc(NC3CCN(Cc4ccccc4)CC3)nc(N3CCCN(C)CC3)c2cc1OC | 5.01µM* | · | 5.01µM* | · | · | ·
Cc1ccc(-c2nc3cccnc3s2)cc1NC(=O)C(C)C | -8.1% | · | -17.9% | -8.7% | · | ·
O=C(CSc1nnc(-c2ccncc2)n1-c1ccc(Br)cc1)Nc1ccc(F)cc1 | · | · | · | 17.4% | · | ·
CC1CCCCC1NC(=S)Nc1ccc(Cl)cc1Cl (centres undefined) | ? | ? | -2.3% | ? | -10.4% | 3.55µM*
COc1ccc(C(=O)NC(=S)NCc2ccco2)cc1OC | ? | 15.8%[0.365 µM] | -28.1% | ? | -20.1% | 17.8µM*
Cc1ccc(NC(=O)Cn2c(C)cc(C)c(C#N)c2=O)c(Cl)c1 | -0.9% | -4.4% | -13.3% | -4.3% | 4.8% | 12.9%
COc1ccc(CN2C(=O)c3ccccc3C(/C=N/OCc3ccc(Cl)cc3)C2=O)cc1 (centres undefined) | 11.6µM* | 9.2% | 13µM* | -2.4% | 3.0% | 18.3%
O=C(CN1CCN(Cc2ccccc2)CC1)Nc1ccc(Br)cc1 | 20.6µM* | -1.6% | ? | 58.5% | -1.0% | 3.1%
Cc1ccc(OCCN2CCN(c3ncnc4scc(-c5ccccc5)c34)CC2)cc1 | · | · | · | -4.5% | · | ·
O=C(Nc1cc(-c2nc3ccccc3o2)ccc1Cl)c1cccc2c(Cl)cccc12 | -21.7% | · | ? | -23.4% | · | ·
O=c1c2ccccc2sn1-c1ccc(S(=O)(=O)N2CCCCC2)cc1 | 15.8µM* | · | 2.06µM* | ? | · | ·
Cc1cccc(NC(=O)CN2CCN(C(=O)CC(C)NC(=O)c3ccccc3)CC2)c1C (centres undefined) | · | · | · | 33.8% | · | ·
SMILES | DT40 TDP1 no CPT | Gal4-VP16 FLuc | TDP1 cell CPT | ALOX12 inh | ELG1 repair inh | RORgamma inh
Cc1nnc(NC(=O)c2cccc(S(=O)(=O)N3CCN(C)CC3)c2)s1 | -24.8% | · | -10.7% | -23.8% | 24.0% | ·
COc1ccc(-c2cc(NC=O)c3ncc(-c4cccc(C(=O)NCCN(C)C)c4)n3c2)c(OC)c1 | 3.66µM* | · | 3.26µM* | -4.4% | · | ·
Cc1ccc2[nH]c(C(=O)NCc3cccs3)cc2c1 | · | · | · | -0.5% | · | ·
O=C(NC(=S)NCc1ccccc1)c1cccnc1 | -10.2% | ? | -21.8% | -15.0% | 18.4% | 11.2µM*
Cc1cc(C)c(C)c(S(=O)(=O)N(C)C2CCN(C)CC2)c1C | 16.4µM* | 2.7% | 23.1µM* | -27.1% | 4.7% | -14.4%
CN(C)c1ccc(/C=C/c2cccc3ccccc23)cc1 | ? | · | -18.2% | · | · | ·
Cc1[nH]n(-c2ccccc2)c(=O)c1/C=N/NC(=O)COc1ccccc1[N+](=O)[O-] | 4.61µM* | 0.631µM* | 5.8µM* | ? | 1.6% | 0.447µM*
CCCN1CCC2(CCN([S+](=O)([O-])c3cccc(OC)c3)CC2)Oc2ccccc21 | · | · | · | -2.1% | · | ·
CCOC(=O)C1=C(CSc2nc(-c3ccncc3)ccc2C#N)OC(N)=C(C#N)C1c1cccnc1 (centres undefined) | ? | 5.0% | -17.1% | -9.6% | ? | 9.9%
O=C1NC[C@@H](Cc2ccc(O)cc2)N(CCc2cc(C(F)(F)F)cc(C(F)(F)F)c2)C1=O | -18.6% | · | ? | ? | · | ·
Cc1[nH]n(-c2ccccc2)c(=O)c1/C=N/N1C(=O)c2ccc3c4c(ccc(c24)C1=O)CC3 | 18.4µM* | ? | ? | 3.0% | -1.2% | 10µM*
O=C1C(Cc2ccccc2)NC(=S)N1c1ccccc1 (centres undefined) | -4.5% | ? | 24.5% | 2.1% | 3.3% | 11.2µM*
COc1cccc(C(C(=O)NC2CCCC2)N2CCN(c3cc(C)nc4ccccc34)CC2)c1OC (centres undefined) | 20.6µM* | · | 23.1µM* | 7.3% | · | ·
COc1ccccc1Nc1ncnc2scc(-c3ccc(F)cc3)c12 | ? | · | ? | -51.3% | · | ·
